Results published in PubChem BioAssay AID1159580 (chemical genetic matrix, 2015).
In all, about 5,500 compounds went through this assay and about 2,000 (36%) were called active. About 18% were inconclusive and are not listed. Rule as the data show it: active = normalized growth mostly below about 0.91 (no sharp cut-off); inconclusive = no clear call, values can overlap the other calls; inactive = mostly above about 0.92. The list shows a part of the results.

Test: chemical genetic growth profiling, strain panel (AID 1159580);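 also: tested at 20 µM; growth read once vehicle control cultures reached saturation at 30 °C; 1 = growth at the plate median or of vehicle wells; lower values mean less growth of the strain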
Details: S. cerevisiae deletion strains, growth OD
[1] = locus YDL101C, strain DUN1, stronger effect = lower value
[2] = locus YHR030C, strain SLT2, stronger effect = lower value
[3] = locus YAL013W, strain DEP1, stronger effect = lower value
[4] = locus YBR229C, strain ROT2, stronger effect = lower value
[5] = locus YDL134C, strain PPH21, stronger effect = lower value
[6] = locus YDR150W, strain NUM1, stronger effect = lower value
[7] = locus YEL061C, strain CIN8, stronger effect = lower value
[8] = locus YGR078C, strain PAC10, stronger effect = lower value
[9] = locus YHR087W, strain rtc3, stronger effect = lower value
[10] = locus YJR075W, strain HOC1, stronger effect = lower value
[11] = locus YLR039C, strain RIC1, stronger effect = lower value
[12] = locus YLR058C, strain SHM2 (second series), stronger effect = lower value
[13] = locus YLR085C, strain ARP6, stronger effect = lower value
[14] = locus YLR262C, strain YPT6, stronger effect = lower value
[15] = locus YML094W, strain GIM5, stronger effect = lower value
[16] = locus YMR219W, strain ESC1, stronger effect = lower value
[17] = locus YMR263W, strain SAP30, stronger effect = lower value
[18] = locus YMR307W, strain GAS1, stronger effect = lower value
[19] = locus YNL153C, strain GIM3, stronger effect = lower value
[20] = locus YNL298W, strain CLA4 (second series), stronger effect = lower value
[21] = locus YNL322C, strain KRE1, stronger effect = lower value
[22] = locus YNR030W, strain Alg12, stronger effect = lower value
[23] = locus YPL055C, strain LGE1, stronger effect = lower value
[24] = locus YPL241C, strain CIN2, stronger effect = lower value
[25] = locus YPR135W, strain CTF4, stronger effect = lower value

Measured: normalized growth

CCc1ccn2cc(Nc3ccccc3Cl)nc2c1
inactive: locus YAR019C, strain CDC15, stronger effect = lower value 0.983 | locus YBL105C, strain PKC1, stronger effect = lower value 0.976 | locus YBR135W, strain CKS1, stronger effect = lower value 0.98 | locus YBR136W, strain MEC1, stronger effect = lower value 0.968 | locus YBR160W, strain CDC28, stronger effect = lower value 0.971 | locus YDL017W, strain CDC7, stronger effect = lower value 0.974 | locus YDL028C, strain MPS1, stronger effect = lower value 0.98 | [1] 0.982 | locus YDL108W, strain KIN28, stronger effect = lower value 0.976 | locus YDL132W, strain cdc53, stronger effect = lower value 0.985 | locus YDL214C, strain PRR2, stronger effect = lower value 0.945 | locus YDR052C, strain DBF4, stronger effect = lower value 0.993 | locus YDR054C, strain cdc34, stronger effect = lower value 0.959 | locus YDR226W, strain ADK1, stronger effect = lower value 0.985 | locus YDR477W, strain SNF1, stronger effect = lower value 0.947 | locus YER123W, strain YCK3, stronger effect = lower value 0.898 | locus YER133W, strain GLC7, stronger effect = lower value 0.947 | locus YFL009W, strain cdc4, stronger effect = lower value 0.983 | locus YFL029C, strain CAK1, stronger effect = lower value 0.98 | locus YFR003C, strain YPI1, stronger effect = lower value 0.973 | locus YFR019W, strain FAB1, stronger effect = lower value 0.948 | locus YFR028C, strain CDC14, stronger effect = lower value 0.978 | locus YGR040W, strain KSS1, stronger effect = lower value 0.91 | locus YGR052W, strain FMP48, stronger effect = lower value 1.01 | locus YGR092W, strain DBF2, stronger effect = lower value 0.898 | [2] 0.965 | locus YHR079C, strain IRE1, stronger effect = lower value 0.96 | locus YHR082C, strain KSP1, stronger effect = lower value 0.998 | locus YHR205W, strain SCH9, stronger effect = lower value 0.959 | locus YIL147C, strain SLN1, stronger effect = lower value 0.973 | locus YJL095W, strain BCK1, stronger effect = lower value 0.96 | locus YJL128C, strain PBS2, stronger effect = lower value 0.967 | locus YJL157C, strain FAR1, stronger effect = lower value 0.906 | locus YJR016C, strain ILV3, stronger effect = lower value 0.987 | locus YJR066W, strain TOR1 (second series), stronger effect = lower value 0.895 | locus YJR066W, strain TOR1, stronger effect = lower value 0.973 | locus YKL048C, strain ELM1, stronger effect = lower value 0.984 | locus YKL067W, strain YNK1, stronger effect = lower value 0.962 | locus YKL101W, strain HSL1, stronger effect = lower value 0.949 | locus YKL193C, strain SDS22, stronger effect = lower value 0.979 | locus YKL203C, strain TOR2, stronger effect = lower value 0.973 | locus YLR113W, strain HOG1, stronger effect = lower value 0.916 | locus YLR133W, strain CKI1, stronger effect = lower value 0.928 | locus YLR403W, strain SFP1, stronger effect = lower value 0.886 | locus YML070W, strain DAK1, stronger effect = lower value 0.917 | locus YMR001C, strain CDC5, stronger effect = lower value 0.978 | locus YMR205C, strain PFK2 (second series), stronger effect = lower value 0.966 | locus YMR277W, strain FCP1, stronger effect = lower value 0.981 | locus YNL006W, strain LST8, stronger effect = lower value 0.997 | locus YNL020C, strain ARK1, stronger effect = lower value 0.94 | locus YNL161W, strain CBK1, stronger effect = lower value 0.98 | locus YNL183C, strain NPR1, stronger effect = lower value 0.973 | locus YNL207W, strain RIO2, stronger effect = lower value 0.972 | locus YNL222W, strain SSU72, stronger effect = lower value 0.973 | locus YNL307C, strain MCK1 (second series), stronger effect = lower value 0.917 | locus YOL078W, strain AVO1, stronger effect = lower value 0.981 | locus YOL136C, strain PFK27, stronger effect = lower value 0.926 | locus YOR061W, strain CKA2, stronger effect = lower value 0.963 | locus YOR119C, strain RIO1, stronger effect = lower value 0.985 | locus YOR231W, strain MKK1, stronger effect = lower value 0.905 | locus YOR329C, strain SCD5, stronger effect = lower value 0.972 | locus YPL031C, strain PHO85, stronger effect = lower value 0.911 | locus YPL153C, strain RAD53, stronger effect = lower value 0.912 | locus YPL204W, strain HRR25, stronger effect = lower value 0.921 | locus YPL209C, strain IPL1, stronger effect = lower value 0.976 | locus YPL256C, strain CLN2, stronger effect = lower value 0.917 | locus YPR025C, strain CCL1, stronger effect = lower value 0.983 | locus YPR106W, strain ISR1, stronger effect = lower value 0.971 | locus YPR111W, strain DBF20, stronger effect = lower value 0.97 | strain NNK1, stronger effect = lower value 0.981 | strain TSCII, stronger effect = lower value 0.983

O=C1CCC(c2cccs2)=NN1
inactive: [3] 0.979 | [4] 1 | [1] 0.974 | [5] 1 | [6] 0.986 | [7] 0.987 | [8] 0.99 | [2] 1.03 | [9] 0.999 | locus YJR043C, strain POL32, stronger effect = lower value 1 | [10] 1.01 | [11] 0.993 | [12] 1 | [13] 0.998 | [14] 1.02 | [15] 1 | [16] 0.997 | [17] 1.03 | [18] 1.09 | [19] 0.998 | [20] 1.01 | [21] 0.985 | [22] 1 | locus YOL006C, strain TOP1, stronger effect = lower value 0.99 | [23] 1.01 | [24] 1.05 | [25] 0.901

CC(=O)c1ccc(-c2cccs2)s1
active: [2] 0.58 | [11] 0.777 | [13] 0.606 | [19] 0.878
inactive: [3] 0.95 | [4] 0.963 | [1] 0.944 | [5] 0.999 | [6] 0.953 | [7] 0.939 | [8] 0.989 | [9] 0.992 | locus YJL187C, strain SWE1, stronger effect = lower value 0.978 | [10] 0.995 | [12] 0.972 | [14] 0.855 | [15] 0.887 | [16] 0.981 | [17] 1 | [18] 0.95 | locus YNL128W, strain TEP1, stronger effect = lower value 0.98 | [20] 0.901 | [21] 0.985 | [22] 0.966 | [23] 0.9 | [24] 0.869 | [25] 0.69
